Bioassay records deposited in PubChem by Broad Institute.
aSyn 5UTR act = Activators via SNCA 5'UTR binding, MLPCN; alpha-synuclein 5'UTR reporter, activators screen; activity score, % (tested at 7.5 µM), hits read low; hit rate 7.1% among 300,000; in the data active = activity score below about -60%
Active calls of the source: *; + = active, no number. The list is a sample of the results.

SMILES | aSyn 5UTR act
COc1ccc(-c2nc(-c3ccccc3OC)no2)cc1OC | -231*
O=C(O)c1ccc2c3c(ncnc13)-c1ccccc1C2=O | 107
N#C/C(=C\c1ccc(Cl)cc1)c1nc2ncccc2[nH]1 | -94*
CC(C)C(=O)NCCc1nc(-c2ccc(Cl)cc2)no1 | -99*
CCOC(=O)C1CCN(C(=O)CCCOc2ccccc2)CC1 | -121*
Oc1ccccc1C1=Nc2ncnn2C(c2ccccc2)C1 (stereo not given) | -68*
COc1ccc(C(=O)/C=C/Nc2ccc([N+](=O)[O-])cc2)cc1 | -106*
CCOC(=O)Cc1csc(NC(=O)c2ccc(Cl)s2)n1 | -119*
O=C(NCCc1ccc(F)cc1)NC12CC3CC(CC(C3)C1)C2 | -117*
Cc1csc2nc(CCNS(=O)(=O)c3cccs3)cn12 | -141*
Cc1ccnc(NC(=O)Nc2cccc(F)c2)n1 | -115*
O=C(/C=C/c1ccco1)NC(=S)Nc1ccccc1 | -104*
Cc1ccnc(Nc2nc(-c3ccc(F)cc3)cs2)c1 | -162*
O=C(Nc1ccc2c(c1)OCO2)c1ccc(CN2CCOCC2)cc1 | -104*
Cc1onc(-c2c(Cl)cccc2Cl)c1C(=O)Nc1nc(C(C)(C)C)cs1 | 80
CCCCOC(=O)c1ccc(NC(=O)/C=C/c2cccs2)cc1 | -88*
C/C(=N\Nc1cccc2cccnc12)c1ccc(C)cc1 | -170*
CN(C(=O)c1cccc(COc2ccc(Cl)cc2Cl)c1)c1ccccc1 | -120*
CC(=O)Nc1ccc(-c2csc(Nc3cccc(C)n3)n2)cc1 | -182*
O=C1N=C(N2CCCCC2)SC1=C1CCCC1 | -81*
CN(C)CCN(C(=O)c1cccs1)c1nc2cc3c(cc2s1)OCCO3 | -106*
Cn1c(NC(=O)c2ccc(F)cc2)nc2ccccc21 | -103*
CCN(CC)c1ccc(/C=C(/C#N)c2nc3ccccc3[nH]2)c(OC(C)C)c1 | -211*
O=C(Nc1cc2c(cc1Cl)OCCCO2)c1ccco1 | -144*
Cc1ccc2nc(-c3ccc(NC(=O)CN(c4ccccc4C)S(C)(=O)=O)cc3)sc2c1 | -164*
SMILES | aSyn 5UTR act
CC(=O)c1cccc(OCc2cc(C(=O)N3C[C@H]4CC[C@H]3C4)no2)c1 | -134*
O=C(NCCCCCCNC(=O)c1ccc(Br)s1)c1ccc(Br)s1 | -108*
NNc1nc2c(F)cccc2s1 | -281*
CCC(=O)c1ccc(OCc2ccc(C#N)cc2)cc1 | -112*
CCN(CC)c1ccc(-c2nc3cnccc3n2C)cc1 | -111*
Cc1cc2c(cc1C)NC(CC(=O)NCc1ccccc1)C(=O)N2 (stereo not given) | -77*
CC(=O)Nc1sc(N/N=C/c2ccc(N(C)C)cc2)nc1-c1ccc(C)cc1 | -68*
COc1ccc(CN(C(=O)c2cc3ccccc3oc2=O)C2CCS(=O)(=O)C2)cc1OC (stereo not given) | -115*
COc1ccccc1CNc1ccc2c(c1)CCC2 | -82*
Cc1ccc2nc(N3C(=O)C(O)=C(C(=O)c4ccco4)C3c3cccs3)sc2c1 (stereo not given) | -187*
CCN(CC)C(=O)CSC(=Nc1ccccc1F)NC#N | -109*
COc1ccc(C(=O)c2oc3ccccc3c2N)cc1 | -179*
COc1cccc(-c2nnc(NC(=O)C(C)C)o2)c1 | -67*
COc1ccc(NC(C)c2ccccc2)cc1 (stereo not given) | -91*
O=C(NC(c1ccc(Cl)cc1)c1cc(Cl)c2cccnc2c1O)c1cccnc1 (stereo not given) | 98
O=C(Nc1nnc(SCc2ccccc2)s1)c1cc2c(s1)CCCC2 | -80*
COC(=O)c1ccc2nc(NC(=O)C(C)C)sc2c1 | -74*
NC(=O)COc1ccc2cc(-c3ccccc3)c(=O)oc2c1 | -87*
COc1ccc(-c2cc3ccc(OCC(C)=O)cc3oc2=O)cc1OC | -125*
c1ccc2c(c1)CC(N1CCCCC1)c1ccccc1S2 (stereo not given) | 90
O=C(Nc1ccccc1F)c1ccc2nc(N3C(=O)CCC3=O)sc2c1 | -117*
CCOC(=O)c1c(C)[nH]c(C(=O)NNC(=O)c2ccccc2)c1C | -67*
CCOC(=O)C1(C)C=C(Nc2cccc(OC)c2)C(=O)N1c1ccccc1 (stereo not given) | -79*
COCCCNc1oc(-c2ccccc2F)nc1C#N | -84*
Cc1[nH]c2ccccc2c1N=Nc1cccc(C(=O)O)c1 | -96*
SMILES | aSyn 5UTR act
COc1ccc(C2NC(=S)NC3=C2CCCC3=C2SCCS2)cc1 (stereo not given) | +
COc1cc2c(cc1OC)C(c1ccc(Br)cc1)NCC2 (stereo not given) | 63
COCCNc1oc(/C=C/c2ccccc2)nc1C#N | -146*
COc1ccccc1-c1cnn2c(NCc3ccccc3)cc(C)nc12 | -75*
O=C(/C=C/Nc1ccccc1Br)c1ccccn1 | 114
CCN(CC)c1ccc(/C=N/NC(=O)c2ccoc2C)cc1 | -95*
c1cncc(-c2nc(-c3ccc4c(c3)OCCO4)cs2)c1 | -94*
COc1ccc(N=Cc2nc(-c3ccco3)oc2O)cc1 | -111*
COC(=O)c1ccc(-c2noc(CN3C[C@H]4CC[C@H]3C4)n2)cc1 | -119*
COCCNc1c(-c2ccc(OC)cc2)nc2ccc(Cl)cn12 | -117*
Cc1cc(=O)oc2cc(NC(=O)c3ccnn3C)ccc12 | -135*
C/C=C(\C)c1nnc(NC(=O)c2ccco2)s1 | -78*
O=C(Nc1ccc(N2CCOCC2)c2nonc12)C1CCCC1 | -142*
O=C(Nc1cccs1)Nc1ccccc1Cl | -71*
COc1ccc2oc(=N)c(C(=O)Nc3ccc(C)cc3)cc2c1 | -101*
COc1ccc(/C=C2/SC(=S)N(CCC(=O)O)C2=O)cc1 | 98
Cc1cccc(NC(=S)NC(=O)c2ccc(Br)o2)c1C | -74*
Cc1ccc(C2=NN=C(NC(=O)CSc3nnc4c5ccccc5n(C)c4n3)SC2)cc1 | -99*
O=C(Nc1ncc(Cc2ccc(SC(F)F)cc2)s1)c1ccc(OC(F)F)cc1 | -129*
CCOc1ccc(NC(=O)c2ccccc2CO)cc1 | -86*
O=C(N/N=C/c1cccs1)c1ccc2c(c1)OCO2 | -65*
CC(C)(C)c1ccc(C(=O)Nc2cccc3c(=O)[nH][nH]c(=O)c23)cc1 | -68*
Cn1c(-c2ccc3nc(N)sc3c2)nc2cc(N)ccc21 | -72*
COCCNC(=O)c1nc2ccccc2s1 | -83*
CC(=O)N/C(N)=N/c1nc2cc([N+](=O)[O-])ccc2o1 | -97*
SMILES | aSyn 5UTR act
CC(=O)Nc1ccc(NC(=O)c2cc(-c3cc(C)cc(C)c3O)n[nH]2)cc1 | -108*
CCCOc1ccc(-c2nnc(N)s2)cc1 | -136*
CC(=O)NCCc1nc2cc(NC(=O)c3ccccc3Cl)ccc2n1C | -62*
CCOC(=O)C1=C(COc2ccc(C)cc2)NC(=O)NC1c1cc(C)ccc1C (stereo not given) | -86*
O=C(Nc1cccc([N+](=O)[O-])c1)c1ccc(CN2CCOCC2)cc1 | -124*
Cc1ccc(NC(=O)Nc2ncccc2C)cc1 | -163*
Cc1cc(C)cc(N=c2c([N+](=O)[O-])nn(-c3cccc(Cl)c3)n2O)c1 | -66*
CCCc1cc(N2CCOCC2)n2ncc(-c3ccccc3)c2n1 | -67*
OCc1c(OCc2cccc(F)c2)ccc2ccccc12 | -111*
CC1CCN(c2ccc(-c3ccc(NC(=O)C(F)(F)F)cc3)nn2)CC1 | 71
COc1ccc(NC(=O)COc2ccccc2)c(OC)c1 | -115*
CCN1CCN(c2nc3sc4c(c3c3ncnn23)CC(C)CC4)CC1 (stereo not given) | -64*
CCOCC(=O)Nc1c(C(=O)Nc2ccc3c(c2)OCO3)oc2ccccc12 | -151*
Nc1nc2ccccc2n1/N=C/c1ccc2c(c1)OCO2 | -192*
CS(=O)(=O)N1CCN(c2ccc(NC(=O)c3ccc(Br)o3)cc2)CC1 | -123*
Cc1ccc(C(=O)NC(=S)Nc2ccc(-c3cc4ccccc4oc3=O)cc2)c(C)c1 | 88
